Unmarked numbers belong to inactive results. Records with an inconclusive call do not appear. Entries that show only a call come without a potency. Active and inactive are the calls of the source. Unless noted, calls come from the whole dose curve; as a rule, active = well fitted curve in the direction sought with a large enough effect in the repeat runs; inconclusive = weak or mixed curves; inactive = no such curve, though single readings can be large; an effect the other way counts as inactive or inconclusive.
What was measured:
[1] = qHTS assay to identify small molecule antagonists of the estrogen receptor alpha (ER-alpha) signaling pathway using the BG1 cell line in the presence of 0.1 nM 17-beta-estradiol - cell viability counter screen (AID 1259241); note: nearly all actives have a fitted effect of over 40% in size
Method in brief: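 VM7Luc4E2 cells (endogenous full-length ER-alpha, 4xERE-luciferase), cultured 5 days in charcoal-stripped serum, exposed to compounds with 0.1 nM 17beta-estradiol (final) for 22 hr at 37C. Viability read in same wells as live-cell protease fluorescence after 30 min.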

[2] = target: Androgen receptor (Homo sapiens) (UniProt P10275); assay: qHTS assay to identify small molecule antagonists of the androgen receptor (AR) signaling pathway using the MDA cell line in the presence of 0.5 nM R1881 (AID 1259243); note: potency is the fitted concentration of half-maximal effect; nearly all actives have a fitted effect of over 50% in size
Method in brief: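 Cells: MDA-kb2 (MMTV-luc). Stimulus: 0.5 nM R1881. Time: 16 hr, 37C, no CO2. Detection: ONE-Glo luminescence after 30 min at RT.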

[3] = target: Estrogen receptor (Homo sapiens) (UniProt P03372); assay: qHTS assay to identify small molecule antagonists of the estrogen receptor alpha (ER-alpha) signaling pathway using the BG1 cell line in the presence of 0.1 nM 17-beta-estradiol (AID 1259244); note: nearly all actives have a fitted effect of over 50% in size; note: potency is the fitted concentration of half-maximal effect
Method in brief: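 Seeding of stripped-serum-adapted VM7Luc4E2 cells, 24 h attachment, compound transfer, then 0.1 nM final 17beta-estradiol; after 22 h incubation, ONE-Glo reagent and luminescence reading.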

[4] = qHTS assay to identify small molecule HDAC inhibitors (AID 1259364);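 note: wild-type HCT-116 cells with endogenous class I/II HDAC activity; top concentration of the series differs between compounds; nearly all actives have a fitted effect of over 45% in size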
Method in brief: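 After a 2 hr compound incubation (37C, 5% CO2), HCT-116 cells seeded at 1,500/well the day before received HDAC-Glo reagent; signal read as luminescence after 30 min at room temperature.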

[5] = qHTS assay to identify small molecule HDAC inhibitors - cell viability counter screen (AID 1259365); note: series mostly up to about 92 µM; nearly all actives have a fitted effect of over 50% in size
Method in brief: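 Wild-type HCT-116 cells, 1,500/well, cultured overnight, then compound-treated 2 h at 37 C. Viability measured as ATP luminescence with CellTiter-Glo after 30 min at room temperature.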

[6] = qHTS assay to identify small molecule antagonists of the sonic hedgehog signaling (Shh) pathway - cell viability counter screen (AID 1259367); note: nearly all actives have a fitted effect of over 55% in size; note: potency is the fitted concentration of half-maximal effect
Method in brief: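 Tox21 library chemicals were tested on a Gli1-Luc NIH/3T3 clone (2,000 cells/well) stimulated by conditioned medium; viability was quantified as fluorescence from CellTiter-Fluor reagent added at 23 hr.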

[7] = qHTS assay to identify small molecule agonists of the sonic hedgehog signaling (Shh) pathway (AID 1259368; calls by dose curve;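 note: NIH/3T3-derived 3T3Gli1-Luc cells carrying a stable Gli1-driven firefly luciferase reporter; series mostly up to about 92 µM; nearly all actives have a fitted effect of over 15% in size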)
Method in brief: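 Stable NIH/3T3 Gli1-Luc reporter clone; 24 hr cpd exposure after a 4 hr settling period; luminescence endpoint.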

[8] = qHTS assay to identify small molecule antagonists of the sonic hedgehog signaling (Shh) pathway (AID 1259369; calls by dose curve; note: nearly all actives have a fitted effect of over 45% in size; note: potency is the fitted concentration of half-maximal effect)
Method in brief: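 Gli1 transcriptional reporter (firefly Luc) in NIH/3T3 background, conditioned-medium activated. 24hr exposure, luminescence endpoint.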

[9] = qHTS assay to identify small molecule agonists of the androgen receptor (AR) signaling pathway in the presence of an antagonist - cell viability counter screen (AID 1259379); note: nearly all actives have a fitted effect of over 25% in size; note: potency is the fitted concentration of half-maximal effect
Method in brief: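 Counter screen for cell viability run in parallel with the AR agonist-mode luciferase assay. MDA-kb2 cells were co-treated with nilutamide (3.0uM final) and compounds, then incubated 16 hr at 37C, and CellTiter-Fluor fluorescence was measured.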

[10] = qHTS assay to identify small molecule agonists of the estrogen receptor beta (ER-beta) signaling pathway - cell viability counter screen (AID 1259380); note: nearly all actives have a fitted effect of over 30% in size; note: potency is the fitted concentration of half-maximal effect
Method in brief: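 In this qHTS counter screen, HEK293T cells carrying an ER-beta/UAS beta-lactamase reporter, grown in 2% charcoal-stripped FBS, received compound for 16 hr; ATP-based CellTiter-Glo luminescence was then read after 30 min at room temperature.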

[11] = target: Androgen receptor (Homo sapiens) (UniProt P10275); assay: qHTS assay to identify small molecule agonists of the androgen receptor (AR) signaling pathway in the presence of an antagonist (AID 1259381; calls by dose curve; note: nearly all actives have a fitted effect of over 15% in size)
Method in brief: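 AR antagonist background: nilutamide 3.0uM final. Cell line: MDA-kb2, MMTV-driven luciferase, responsive to both AR and GR. Exposure 16hr, 37C, no CO2; ONE-Glo luminescence.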

[12] = target: Estrogen receptor (Homo sapiens) (UniProt P03372); assay: qHTS assay to identify small molecule agonists of the estrogen receptor alpha (ER-alpha) signaling pathway in the presence of an antagonist (AID 1259383; calls by dose curve; note: top concentration of the series differs between compounds; nearly all actives have a fitted effect of over 15% in size)
Method in brief: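 ER-alpha agonism measured under antagonist challenge: 10.0nM ICI-182,780 (final) plus compound, 15 concentrations, 22hr, VM7Luc4E2 ERE-luciferase cells. Read by luminescence.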

[13] = qHTS assay to identify small molecule agonists or antagonists of the thyroid stimulating hormone receptor (TSHR) signaling pathway - wild type cell line counter screen (AID 1259384; calls by dose curve)
Method in brief: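 Wild-type Hek293 cells, 800/well, 18 h at 37C, then compound with Ro20-1724 for 30 min RT. cAMP by HTRF (cAMP-d2/anti-cAMP cryptate), 1 h RT, fluorescence read. 15 concentrations, triplicates.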

[14] = target: Thyrotropin receptor (Homo sapiens) (UniProt P16473); assay: qHTS assay to identify small molecule antagonists of the thyroid stimulating hormone receptor (TSHR) signaling pathway (AID 1259385; calls by dose curve; note: nearly all actives have a fitted effect of over 20% in size; note: potency is the fitted concentration of half-maximal effect)
Method in brief: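 TSHR-HEK293 cells (800/well) plated 18 h, then compounds with Ro20-1724 and TSH at 1.5 ng/mL final, 30 min at room temperature. cAMP quantified by HTRF (cAMP-d2/anti-cAMP-cryptate, 1 h); 15 concentrations in triplicate.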

[15] = qHTS assay to identify small molecule agonists of the sonic hedgehog signaling (Shh) pathway - cell viability counter screen (AID 1259366); note: nearly all actives have a fitted effect of over 50% in size; note: potency is the fitted concentration of half-maximal effect
Method in brief: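 NIH/3T3-derived Gli1-Luc reporter cells, 2,000 per well, received compound after 4 h and were treated about 23 h at 37C. Viability measured in the same wells by CellTiter-Fluor fluorescence after 1 h.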

[16] = qHTS assay to identify small molecule antagonists of the estrogen receptor beta (ER-beta) signaling pathway - cell viability counter screen (AID 1259382); note: nearly all actives have a fitted effect of over 55% in size; note: potency is the fitted concentration of half-maximal effect
Method in brief: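 HEK293T ER-beta-UAS-bla, 2% charcoal-stripped FBS; compounds + 1nM E2 16 hr 37C; CellTiter-Glo luminescence, 30 min RT.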

[17] = qHTS assay to identify small molecule antagonists of the androgen receptor (AR) signaling pathway using the MDA cell line in the presence of 0.5 nM R1881 - cell viability counter screen (AID 1259242); note: nearly all actives have a fitted effect of over 45% in size; note: potency is the fitted concentration of half-maximal effect
Method in brief: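 Human breast carcinoma MDA-kb2 cells, cultured without CO2, receive compounds alongside 0.5 nM (final) R1881 agonist. After 16 hr at 37C, viability is taken as live-cell protease signal.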

[18] = target: Estrogen receptor beta (Homo sapiens) (UniProt Q92731); assay: qHTS assay to identify small molecule antagonists of the estrogen receptor beta (ER-beta) signaling pathway (AID 1259378; active = well fitted inhibition curve with a large enough effect in the signal ratio in the repeat runs, not every such curve was filed as active; the % refers to the signal ratio; note: potency is the fitted concentration of half-maximal effect)
Method in brief: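 ER-beta-UAS-bla HEK293T cells in 2% charcoal-stripped FBS medium treated with compound plus 1nM final 17-beta-estradiol for 16 hr at 37C. Beta-lactamase reporter read by FRET substrate fluorescence after 2 hours at room temperature.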

[19] = qHTS assay to identify small molecule phospholipidosis (PLD) inducers (AID 1259344; active = well fitted curve in the direction sought with a large enough effect; an effect the other way counts as inactive or inconclusive)
Method in brief: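 Image-based: LipidTOX Red pit count/intensity per well and per cell; HepG2, 24 h compound at 37 C, PFA fixation, Hoechst counterstain.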

[20] = target: Estrogen receptor beta (Homo sapiens) (UniProt Q92731); assay: qHTS assay to identify small molecule agonists of the estrogen receptor beta (ER-beta) signaling pathway (AID 1259377; active = well fitted activation curve with a large enough effect in the signal ratio in the repeat runs, not every such curve was filed as active; the % refers to the signal ratio)
Method in brief: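 ER-beta-UAS-bla HEK293T cells in medium with 2% charcoal-stripped FBS were exposed to compounds for 16 h at 37C. Beta-lactamase reporter activity was read as fluorescence after 2 h with LiveBLAzer B/G FRET substrate at room temperature.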

Chain of Androgen receptor (Homo sapiens) (P10275 whole entry, looked up): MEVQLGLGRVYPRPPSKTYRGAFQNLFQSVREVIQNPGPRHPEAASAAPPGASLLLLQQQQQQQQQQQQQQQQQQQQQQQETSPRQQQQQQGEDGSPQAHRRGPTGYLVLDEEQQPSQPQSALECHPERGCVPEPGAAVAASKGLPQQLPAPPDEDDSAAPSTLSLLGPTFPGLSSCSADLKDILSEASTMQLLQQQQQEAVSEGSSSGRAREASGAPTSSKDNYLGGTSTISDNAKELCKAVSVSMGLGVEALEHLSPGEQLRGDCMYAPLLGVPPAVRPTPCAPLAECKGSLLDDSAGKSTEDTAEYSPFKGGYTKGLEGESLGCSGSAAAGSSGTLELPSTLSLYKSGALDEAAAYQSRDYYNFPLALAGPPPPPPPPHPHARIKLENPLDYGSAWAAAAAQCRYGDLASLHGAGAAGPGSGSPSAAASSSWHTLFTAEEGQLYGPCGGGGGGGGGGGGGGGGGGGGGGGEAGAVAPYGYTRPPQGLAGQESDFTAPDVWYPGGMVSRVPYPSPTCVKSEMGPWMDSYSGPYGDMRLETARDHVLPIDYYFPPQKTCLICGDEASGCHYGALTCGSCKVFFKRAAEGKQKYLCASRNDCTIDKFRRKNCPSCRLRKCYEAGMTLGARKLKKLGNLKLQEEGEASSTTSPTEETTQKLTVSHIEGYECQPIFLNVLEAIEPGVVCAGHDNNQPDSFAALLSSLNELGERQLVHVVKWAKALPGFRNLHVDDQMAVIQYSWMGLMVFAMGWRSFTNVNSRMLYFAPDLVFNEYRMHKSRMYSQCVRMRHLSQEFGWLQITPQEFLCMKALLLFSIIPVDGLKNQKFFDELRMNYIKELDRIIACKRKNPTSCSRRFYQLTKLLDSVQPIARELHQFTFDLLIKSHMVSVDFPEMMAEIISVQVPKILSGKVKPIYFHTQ
Chain of Estrogen receptor (Homo sapiens) (P03372 whole entry, looked up): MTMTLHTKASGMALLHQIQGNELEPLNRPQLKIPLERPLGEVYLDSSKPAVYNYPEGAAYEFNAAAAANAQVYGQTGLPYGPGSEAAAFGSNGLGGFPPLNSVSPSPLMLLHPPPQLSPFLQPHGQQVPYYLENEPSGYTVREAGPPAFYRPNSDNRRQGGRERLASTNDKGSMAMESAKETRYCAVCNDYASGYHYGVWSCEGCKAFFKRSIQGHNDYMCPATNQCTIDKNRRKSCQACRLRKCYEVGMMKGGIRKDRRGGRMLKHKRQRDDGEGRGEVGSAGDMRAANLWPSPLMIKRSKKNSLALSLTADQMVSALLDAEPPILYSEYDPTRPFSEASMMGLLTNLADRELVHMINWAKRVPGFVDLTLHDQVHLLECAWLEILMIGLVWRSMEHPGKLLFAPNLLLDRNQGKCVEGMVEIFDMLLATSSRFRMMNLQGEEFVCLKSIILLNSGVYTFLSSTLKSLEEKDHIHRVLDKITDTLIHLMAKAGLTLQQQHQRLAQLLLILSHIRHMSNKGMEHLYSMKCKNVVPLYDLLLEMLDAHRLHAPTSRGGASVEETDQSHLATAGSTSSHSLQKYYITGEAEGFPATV
Chain of Estrogen receptor beta (Homo sapiens) (Q92731 whole entry, looked up): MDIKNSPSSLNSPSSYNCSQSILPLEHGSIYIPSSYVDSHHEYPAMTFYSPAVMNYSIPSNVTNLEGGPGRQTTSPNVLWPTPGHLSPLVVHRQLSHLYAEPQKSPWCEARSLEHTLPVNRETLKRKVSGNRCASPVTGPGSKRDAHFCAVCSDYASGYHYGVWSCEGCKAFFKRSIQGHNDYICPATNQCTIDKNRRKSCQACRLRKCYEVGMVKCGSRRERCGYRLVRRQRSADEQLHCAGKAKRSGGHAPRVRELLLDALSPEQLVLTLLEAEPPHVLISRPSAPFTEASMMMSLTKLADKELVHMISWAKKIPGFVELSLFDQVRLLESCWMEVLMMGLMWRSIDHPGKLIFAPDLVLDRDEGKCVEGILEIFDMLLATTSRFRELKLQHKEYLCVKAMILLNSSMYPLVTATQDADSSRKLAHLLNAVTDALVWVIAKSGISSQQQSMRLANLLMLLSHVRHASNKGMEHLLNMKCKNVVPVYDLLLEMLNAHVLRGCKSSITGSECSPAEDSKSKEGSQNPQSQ
Chain of Thyrotropin receptor (Homo sapiens) (P16473 whole entry, looked up): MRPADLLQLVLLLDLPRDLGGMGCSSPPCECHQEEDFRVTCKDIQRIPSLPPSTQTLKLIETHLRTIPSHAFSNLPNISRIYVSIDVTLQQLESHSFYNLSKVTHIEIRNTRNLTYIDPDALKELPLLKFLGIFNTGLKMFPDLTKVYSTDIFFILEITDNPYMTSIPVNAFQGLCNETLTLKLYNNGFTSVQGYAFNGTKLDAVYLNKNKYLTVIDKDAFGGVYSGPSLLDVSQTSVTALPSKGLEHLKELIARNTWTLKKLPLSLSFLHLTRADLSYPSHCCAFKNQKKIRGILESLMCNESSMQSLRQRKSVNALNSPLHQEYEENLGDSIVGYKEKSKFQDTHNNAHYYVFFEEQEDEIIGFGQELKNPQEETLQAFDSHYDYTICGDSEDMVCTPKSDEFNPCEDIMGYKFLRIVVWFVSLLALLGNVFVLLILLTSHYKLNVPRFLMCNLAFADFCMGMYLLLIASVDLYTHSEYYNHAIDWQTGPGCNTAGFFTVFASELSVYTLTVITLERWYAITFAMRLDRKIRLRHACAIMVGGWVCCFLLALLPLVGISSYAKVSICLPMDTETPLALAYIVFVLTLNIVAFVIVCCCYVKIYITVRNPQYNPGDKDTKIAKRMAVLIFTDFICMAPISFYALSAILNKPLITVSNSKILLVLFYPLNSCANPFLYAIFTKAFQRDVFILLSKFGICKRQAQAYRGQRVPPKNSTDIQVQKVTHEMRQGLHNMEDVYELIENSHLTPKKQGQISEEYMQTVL

SMILES	Potency [1]	Potency [2]	Potency [3]	Potency [4]	Potency [5]	Potency [6]	Potency [7]	Potency [8]	Potency [9]	Potency [10]	Potency [11]	Potency [12]	outcome [13]	Potency [14]	Potency [15]	Potency [16]	Potency [17]	Potency [18]	Potency [19]	Potency [20]
O=c1[nH]sc2cc(Cl)ccc12	inactive	0.001 µM (active)	inactive	inactive	inactive	inactive	inactive	inactive	inactive	11.9 µM (active)	inactive	inactive	inactive	inactive						
CCCCCCCCCCCCCCCCCC[N+](C)(C)C	inactive	27.4 µM (active)	54.6 µM (active)	inactive			inactive	0.274 µM (active)	61.3 µM (active)	27.4 µM (active)	inactive	inactive	inactive	inactive	68.8 µM (active)	30.7 µM (active)				
NC(=O)C1(N2CCCCC2)CCN(CCCN2c3ccccc3CCc3ccc(Cl)cc32)CC1	inactive			inactive	inactive	29.8 µM (active)	inactive	8.41 µM (active)	23.7 µM (active)	13.3 µM (active)		inactive	inactive	29.8 µM (active)		21.1 µM (active)	26.6 µM (active)	11.9 µM (active)		
CCN(C(=O)c1cc(C)cc(OC[C@H](C)Nc2ccncc2)c1)C(C)C	inactive			inactive	inactive	inactive	inactive		inactive	inactive			inactive	inactive	inactive		inactive			
Cc1ccc(-n2nc(C(C)(C)C)cc2NC(=O)Nc2ccc(OCCN3CCOCC3)c3ccccc23)cc1	inactive		inactive	inactive	inactive	inactive	inactive	inactive	inactive	7.5 µM (active)		inactive	inactive	inactive	inactive	inactive		26.6 µM (active)	inactive	inactive
COc1c(C)c2c(c(O)c1C/C=C(\C)CCC(=O)O)C(=O)OC2	inactive		inactive	inactive	inactive	inactive	inactive	inactive	inactive	0.133 µM (active)		inactive			inactive				inactive	inactive
Cc1cc(O)c(C(C)(C)C)cc1C(C)(C)C	inactive	61.1 µM (active)	54.5 µM (active)	inactive		61.1 µM (active)	inactive	48.6 µM (active)		54.5 µM (active)	inactive	inactive	inactive	inactive	61.1 µM (active)	61.1 µM (active)				
